EBV LMP1 NFkB: Epstein-Barr LMP1 NF-kappaB reporter inhibition | LMP1-induced NF-kappaB luciferase reporter cells, luminescence | inhibition, % at 12.5 µM | 0.69% of 350,000 active; in the data active means inhibition above about 41%
TROY NFkB inh: inhibitors of TROY-dependent NF-kB signaling | 0.98% of 360,000 active | inhibition, % at 10 µM | Q293 LMP1-TROYcd NF-kB luciferase reporter, 4 h | AID 1347056;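 active means compounds whose plate-normalised and pattern-corrected inhibition of the luciferase reporter signal at the single screening dose is 50% or more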
TWEAK-Fn14 inh: inhibitors of TWEAK-Fn14 interaction signaling. AID 1159606. TWEAK-stimulated Fn14 reporter cells, luciferase luminescence, 8 h. 2% of 360,000 active. inhibition, % at 10 µM; in the data active means inhibition above about 50%
EWS-Fli inh: inhibitors of EWS/Fli oncoprotein transcriptional activity; A673 NR0B1-luciferase reporter, viability-normalised; inhibition, % at 12.6 µM; 0.67% of 350,000 active;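 active means mean inhibition of at least 50% after viability correction, with every replicate also passing that limit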;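 further: firefly luciferase signal divided by Alamar Blue viability fluorescence both relative to DMSO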
LGR2 antag: inhibitors of bursicon-induced Drosophila LGR2 receptor cAMP signaling | HEK293 LGR2, CRE-luciferase, bursicon-stimulated, 4 h | inhibition, % at 9.99 µM | 0.35% of 380,000 active | AID 720647;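 active means drop in luminescence signal, shown as inhibition above about 50% in the replicate tests, limit read from the data, passing the limit was not always enough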;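 further: agonist challenge used bursicon conditioned medium at about half maximal strength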
PAX8 reporter: PAX8 transcriptional activity inhibition. RMG-I TPO-luciferase reporter, SteadyGlo, 24 h. AID 652154. 1.2% of 360,000 active. inhibition, % at 12.6 µM;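 active means mean replicate inhibition at least 60% with every replicate also reaching 60%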;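 further: luciferase light reporting Pax8 driven TPO promoter activity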
Hits are given with their value. This is a sample that favours compounds with a hit; in the whole collection about 3.1% have one here.

How did N#CC1=C(N)Oc2cc(N)ccc2C1c1cc(Br)cs1 (stereo not drawn) do in these assays?
EBV LMP1 NFkB: inactive; TROY NFkB inh: inactive; TWEAK-Fn14 inh: inactive; EWS-Fli inh: 58; PAX8 reporter: inactive

What do the screens show for `O=C(c1ccccn1)N1CC2(C1)[C@H](c1ccccc1)[C@H](CO)N2Cc1ccc(Cl)cc1`?
EWS-Fli inh: inactive; LGR2 antag: inactive

Results for CCOc1ccc(Br)cc1CNc1ccc2c(c1)OCCO2 ?
EBV LMP1 NFkB: inactive; TROY NFkB inh: 87; TWEAK-Fn14 inh: 83; EWS-Fli inh: inactive; LGR2 antag: inactive; PAX8 reporter: inactive

What do the screens show for `O=C(C[C@H]1CC[C@H]2[C@@H](COC[C@H](O)CN2Cc2cccc(Cl)c2)O1)NCC1CCCCC1`?
EWS-Fli inh: inactive; LGR2 antag: inactive; PAX8 reporter: inactive

How did CCSc1ccc(-c2ccc(C)cc2)nn1 do in these assays?
EBV LMP1 NFkB: inactive; TROY NFkB inh: inactive; TWEAK-Fn14 inh: inactive; EWS-Fli inh: inactive; LGR2 antag: inactive; PAX8 reporter: inactive

How did Cc1ccc(S(=O)(=O)NCC[C@@H]2CC[C@@H](NC(=O)CC3CC3)[C@@H](CO)O2)cc1 do in these assays?
EWS-Fli inh: inactive; LGR2 antag: inactive; PAX8 reporter: inactive

What do the screens show for `C[C@H]1CN([C@@H](C)CO)C(=O)c2cc(NS(=O)(=O)c3cccs3)ccc2O[C@H]1CN(C)S(=O)(=O)c1cn(C)cn1`?
EWS-Fli inh: inactive; LGR2 antag: inactive; PAX8 reporter: inactive

What do the screens show for `C[C@H](CO)N1C[C@H](C)[C@@H](CN(C)Cc2ccc(Cl)c(Cl)c2)OCCCC[C@H](C)Oc2ccc(NS(=O)(=O)c3ccccc3)cc2C1=O`?
EWS-Fli inh: inactive; LGR2 antag: inactive; PAX8 reporter: 84

How did Cc1cccc(OCC(=O)NC(=S)N2CCCc3ccccc32)c1 do in these assays?
EBV LMP1 NFkB: inactive; TROY NFkB inh: inactive; TWEAK-Fn14 inh: 56; EWS-Fli inh: inactive; LGR2 antag: inactive

What do the screens show for `CC(C)NC(=O)N1C[C@@H]2[C@H](c3ccccc31)[C@@H](CO)N2C(=O)c1ccccc1`?
EWS-Fli inh: inactive; LGR2 antag: inactive; PAX8 reporter: inactive

How did COc1cccc(-c2ccc([C@H]3[C@@H](CO)N(C(=O)c4ccccn4)[C@H]3C#N)cc2)c1 do in these assays?
EWS-Fli inh: inactive; LGR2 antag: 66; PAX8 reporter: 83

What do the screens show for `O=C1c2cc([N+](=O)[O-])ccc2-c2cc(Br)c(N=C(NO)C(F)(F)F)cc21`?
EBV LMP1 NFkB: inactive; TROY NFkB inh: 79.0; TWEAK-Fn14 inh: inactive; EWS-Fli inh: inactive; LGR2 antag: inactive; PAX8 reporter: inactive

Results for CCN1CCN(c2ncnc3c2cnn3-c2ccc(Cl)cc2)CC1 ?
EBV LMP1 NFkB: inactive; TROY NFkB inh: inactive; TWEAK-Fn14 inh: inactive; EWS-Fli inh: inactive; PAX8 reporter: inactive

Results for CCC(=O)Nc1ccc(/C=C(\C(C)=O)C(=O)c2ccccc2)cc1 ?
EBV LMP1 NFkB: inactive; TROY NFkB inh: inactive; TWEAK-Fn14 inh: inactive; EWS-Fli inh: inactive; LGR2 antag: 52; PAX8 reporter: inactive

Results for Cc1cc(C(=O)COC(=O)c2n[nH]c3ccccc23)c(C)n1CC1CCCO1 (stereo not drawn) ?
EBV LMP1 NFkB: inactive; TROY NFkB inh: 60; TWEAK-Fn14 inh: 82; LGR2 antag: inconclusive

Results for CCCSc1nc2cc(S(=O)(=O)N3CCOCC3)ccc2n1CC ?
EBV LMP1 NFkB: 67; TROY NFkB inh: inactive; TWEAK-Fn14 inh: inactive; LGR2 antag: inactive; PAX8 reporter: inactive

Results for C=CC[C@]1(C(=O)OC)COC(c2ccc(OCCCO)cc2)=N1 ?
EWS-Fli inh: inactive; PAX8 reporter: inactive

Results for Cc1cc(C)c2c(N)c(C(=O)c3ccccc3Cl)sc2n1 ?
EBV LMP1 NFkB: inactive; TROY NFkB inh: inactive; TWEAK-Fn14 inh: inactive; EWS-Fli inh: inactive; LGR2 antag: inactive; PAX8 reporter: inactive

Results for C[C@H]1CCCCO[C@H](CN(C)Cc2ccc(C(F)(F)F)cc2)[C@@H](C)CN([C@@H](C)CO)C(=O)c2cc(NC(=O)c3ccccc3)ccc2O1 ?
EWS-Fli inh: inactive; LGR2 antag: inactive; PAX8 reporter: 85

What do the screens show for `COc1ccc(-c2c(C(F)(F)F)[nH]n3c(=O)cc(-c4ccccc4)nc23)cc1`?
EBV LMP1 NFkB: inactive; TROY NFkB inh: 51.1; TWEAK-Fn14 inh: inactive; EWS-Fli inh: inactive; LGR2 antag: inactive; PAX8 reporter: inactive

Compound activity deposited in PubChem BioAssay by several laboratories.
